# Experimental data published in article PMC7862700, “An all-to-all approach to the identification of sequence-specific readers for epigenetic DNA modifications on cytosine”.
# Experiments:
# Experiment in all cases: DAPPL (digital affinity profiling via proximity ligation, sequencing); 10 mM Tris-HCl pH 7.5, 50 mM NaCl, 1 mM DTT, 4% glycerol, room temperature, 30 min; GST-TFs on glutathione beads, 16-mer random dsDNA library, 0.1% formaldehyde crosslink after washing; high values mean tight binding
# FLI1 = biological target: T1, FLI1 (Homo sapiens, UniProt Q01543 1-452); settings: protein: recombinant; tags: N-terminal GST; dsDNA, one strand shown
# T1 sequence: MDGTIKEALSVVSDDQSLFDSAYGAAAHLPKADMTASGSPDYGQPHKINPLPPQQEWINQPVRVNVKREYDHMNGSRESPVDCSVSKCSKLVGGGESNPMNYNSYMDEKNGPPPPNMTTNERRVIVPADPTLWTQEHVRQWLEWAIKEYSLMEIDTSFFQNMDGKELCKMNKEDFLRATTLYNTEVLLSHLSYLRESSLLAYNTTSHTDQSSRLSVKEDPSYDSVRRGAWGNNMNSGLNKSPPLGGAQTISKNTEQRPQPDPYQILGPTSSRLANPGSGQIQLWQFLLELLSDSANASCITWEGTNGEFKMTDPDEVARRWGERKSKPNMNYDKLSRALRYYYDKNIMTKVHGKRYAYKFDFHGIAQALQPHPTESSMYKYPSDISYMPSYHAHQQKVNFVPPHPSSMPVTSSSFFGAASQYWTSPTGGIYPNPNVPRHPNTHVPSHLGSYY
# Procedure, shortened: (§1)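 Binding signal is defined as a hexamer's read frequency for one factor over its frequency for the tag-only sample. To obtain reads, GST-fused human transcription factors were expressed in yeast, captured on glutathione beads, barcoded with DNA and pooled with that sample. Pools met 200 nmole of a 16-mer random double-stranded DNA library in Tris/NaCl/DTT/glycerol buffer for 30 min at room temperature before washing, 0.1% formaldehyde crosslinking, proximity ligation (BsaI/T4 ligase, 1 h, 37 °C), PCR and Illumina NextSeq500 sequencing.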
# ELK1 = biological target: T2, ELK1 (Homo sapiens, UniProt P19419 1-428); settings: protein: recombinant; tags: N-terminal GST; dsDNA, one strand shown
# T2 sequence: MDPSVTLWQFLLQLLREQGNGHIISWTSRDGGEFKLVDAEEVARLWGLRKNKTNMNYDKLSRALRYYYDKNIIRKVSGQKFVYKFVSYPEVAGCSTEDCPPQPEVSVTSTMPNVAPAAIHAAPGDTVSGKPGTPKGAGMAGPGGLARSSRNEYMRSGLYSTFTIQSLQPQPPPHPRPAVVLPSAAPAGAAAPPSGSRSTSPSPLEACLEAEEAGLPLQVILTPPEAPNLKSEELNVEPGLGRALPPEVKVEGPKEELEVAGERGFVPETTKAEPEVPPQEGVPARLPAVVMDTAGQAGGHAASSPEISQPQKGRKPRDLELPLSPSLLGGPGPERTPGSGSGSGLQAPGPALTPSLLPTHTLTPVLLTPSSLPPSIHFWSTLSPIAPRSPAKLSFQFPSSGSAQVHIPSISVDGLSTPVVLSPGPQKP
# Procedure, shortened: as §1
# GABPA = biological target: T3, GABPA (Homo sapiens, UniProt Q06546 1-454); settings: protein: recombinant; tags: N-terminal GST; dsDNA, one strand shown
# T3 sequence: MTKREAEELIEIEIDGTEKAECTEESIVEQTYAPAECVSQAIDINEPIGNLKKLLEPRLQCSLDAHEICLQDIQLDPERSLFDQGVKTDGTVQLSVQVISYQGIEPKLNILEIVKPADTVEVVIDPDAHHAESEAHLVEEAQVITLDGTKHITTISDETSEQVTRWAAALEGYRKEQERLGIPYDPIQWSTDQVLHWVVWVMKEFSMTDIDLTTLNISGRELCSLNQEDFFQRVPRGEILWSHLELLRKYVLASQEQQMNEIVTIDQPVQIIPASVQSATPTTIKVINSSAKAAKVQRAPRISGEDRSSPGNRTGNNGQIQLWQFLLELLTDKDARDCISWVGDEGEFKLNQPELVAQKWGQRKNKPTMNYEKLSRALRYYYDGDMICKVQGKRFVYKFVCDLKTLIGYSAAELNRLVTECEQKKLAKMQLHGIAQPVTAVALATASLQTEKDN
# Procedure, shortened: as §1
# ERG = biological target: T4, ERG (Homo sapiens, UniProt P11308 1-479); settings: protein: recombinant; tags: N-terminal GST; dsDNA, one strand shown
# T4 sequence: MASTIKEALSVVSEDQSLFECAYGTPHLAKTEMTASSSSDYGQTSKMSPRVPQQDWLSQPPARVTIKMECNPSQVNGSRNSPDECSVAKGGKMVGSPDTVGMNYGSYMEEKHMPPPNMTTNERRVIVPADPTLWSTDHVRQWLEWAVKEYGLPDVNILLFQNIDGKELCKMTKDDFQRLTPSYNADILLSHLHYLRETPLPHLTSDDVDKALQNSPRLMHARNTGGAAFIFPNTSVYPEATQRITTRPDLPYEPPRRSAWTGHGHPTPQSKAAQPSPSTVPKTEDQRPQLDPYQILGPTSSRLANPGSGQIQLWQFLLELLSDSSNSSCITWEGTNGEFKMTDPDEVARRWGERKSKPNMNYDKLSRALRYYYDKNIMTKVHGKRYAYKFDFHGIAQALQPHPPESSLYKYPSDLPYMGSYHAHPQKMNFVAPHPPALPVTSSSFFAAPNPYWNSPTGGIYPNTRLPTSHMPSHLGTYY
# Procedure, shortened: as §1
# ELF1 = ELF1 (Homo sapiens, UniProt P32519 1-619); settings: protein: recombinant; tags: N-terminal GST; dsDNA, one strand shown
# Sequence of ELF1 (P32519 whole entry): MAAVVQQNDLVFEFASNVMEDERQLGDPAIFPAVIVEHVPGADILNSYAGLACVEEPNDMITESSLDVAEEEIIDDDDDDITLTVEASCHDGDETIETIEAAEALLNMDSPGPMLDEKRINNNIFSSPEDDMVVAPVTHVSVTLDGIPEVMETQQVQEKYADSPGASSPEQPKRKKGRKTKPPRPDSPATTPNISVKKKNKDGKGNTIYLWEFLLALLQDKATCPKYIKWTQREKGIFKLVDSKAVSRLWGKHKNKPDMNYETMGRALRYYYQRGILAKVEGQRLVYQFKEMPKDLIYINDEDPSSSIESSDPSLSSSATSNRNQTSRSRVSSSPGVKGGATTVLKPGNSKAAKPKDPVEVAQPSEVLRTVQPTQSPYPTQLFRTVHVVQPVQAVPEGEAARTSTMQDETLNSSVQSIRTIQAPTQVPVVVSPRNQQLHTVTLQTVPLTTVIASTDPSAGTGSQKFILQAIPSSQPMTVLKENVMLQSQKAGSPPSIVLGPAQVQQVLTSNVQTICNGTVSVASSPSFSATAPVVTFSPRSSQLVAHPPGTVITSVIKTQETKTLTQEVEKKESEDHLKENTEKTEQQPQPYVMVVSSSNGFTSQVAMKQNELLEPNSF
# Procedure, shortened: as §1
# EHF = biological target: T5, EHF (Homo sapiens, UniProt Q9NZC4 1-300); settings: protein: recombinant; tags: N-terminal GST; dsDNA, one strand shown
# T5 sequence: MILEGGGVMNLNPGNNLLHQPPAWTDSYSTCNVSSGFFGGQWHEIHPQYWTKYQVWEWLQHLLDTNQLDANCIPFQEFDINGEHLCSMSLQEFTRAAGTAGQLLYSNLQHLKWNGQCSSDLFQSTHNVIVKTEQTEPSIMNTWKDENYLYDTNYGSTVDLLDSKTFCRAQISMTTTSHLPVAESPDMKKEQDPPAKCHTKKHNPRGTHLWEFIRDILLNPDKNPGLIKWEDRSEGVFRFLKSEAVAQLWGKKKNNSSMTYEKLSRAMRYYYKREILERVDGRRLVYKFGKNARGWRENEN
# Procedure, shortened: as §1
# SPI1 = SPI1 (Homo sapiens, UniProt P17947 1-270); settings: protein: recombinant; tags: N-terminal GST; dsDNA, one strand shown
# Procedure, shortened: as §1
# SPIB = SPIB (Homo sapiens, UniProt Q01892 1-262); settings: protein: recombinant; tags: N-terminal GST; dsDNA, one strand shown
# Sequence of SPIB (Q01892 whole entry): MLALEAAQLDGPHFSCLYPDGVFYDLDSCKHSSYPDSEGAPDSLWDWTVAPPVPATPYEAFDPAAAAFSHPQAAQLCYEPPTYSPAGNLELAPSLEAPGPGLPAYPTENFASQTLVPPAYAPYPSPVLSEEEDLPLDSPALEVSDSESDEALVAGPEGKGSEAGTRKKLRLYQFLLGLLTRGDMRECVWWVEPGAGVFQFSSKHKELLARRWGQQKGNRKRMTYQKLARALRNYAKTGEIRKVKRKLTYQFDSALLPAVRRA
# Procedure, shortened: as §1
# ELK3 = biological target: T6, ELK3 (Homo sapiens, UniProt P41970 1-407); settings: protein: recombinant; tags: N-terminal GST; dsDNA, one strand shown
# T6 sequence: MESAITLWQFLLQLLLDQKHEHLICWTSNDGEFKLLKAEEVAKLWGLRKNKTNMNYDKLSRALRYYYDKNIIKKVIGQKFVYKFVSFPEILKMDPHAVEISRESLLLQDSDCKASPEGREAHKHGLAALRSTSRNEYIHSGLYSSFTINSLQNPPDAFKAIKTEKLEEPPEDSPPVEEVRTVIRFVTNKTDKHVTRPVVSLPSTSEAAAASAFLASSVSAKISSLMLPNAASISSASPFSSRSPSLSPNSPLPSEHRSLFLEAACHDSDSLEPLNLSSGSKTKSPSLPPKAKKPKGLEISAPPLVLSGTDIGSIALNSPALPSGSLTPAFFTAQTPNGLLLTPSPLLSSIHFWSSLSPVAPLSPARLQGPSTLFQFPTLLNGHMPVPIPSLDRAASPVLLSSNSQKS
# Procedure, shortened: as §1
# FEV = biological target: T7, FEV (Homo sapiens, UniProt Q99581 1-238); settings: protein: recombinant; tags: N-terminal GST; dsDNA, one strand shown
# T7 sequence: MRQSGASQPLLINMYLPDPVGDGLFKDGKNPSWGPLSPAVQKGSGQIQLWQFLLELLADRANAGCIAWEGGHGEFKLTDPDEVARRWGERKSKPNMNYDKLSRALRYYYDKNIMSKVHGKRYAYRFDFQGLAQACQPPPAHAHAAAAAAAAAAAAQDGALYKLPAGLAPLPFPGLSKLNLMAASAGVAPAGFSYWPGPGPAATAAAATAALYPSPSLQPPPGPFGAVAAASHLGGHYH
# Procedure, shortened: as §1
# ETV5 = ETV5 (Homo sapiens, UniProt P41161 1-510); settings: protein: recombinant; tags: N-terminal GST; dsDNA, one strand shown
# Sequence of ETV5 (P41161 whole entry): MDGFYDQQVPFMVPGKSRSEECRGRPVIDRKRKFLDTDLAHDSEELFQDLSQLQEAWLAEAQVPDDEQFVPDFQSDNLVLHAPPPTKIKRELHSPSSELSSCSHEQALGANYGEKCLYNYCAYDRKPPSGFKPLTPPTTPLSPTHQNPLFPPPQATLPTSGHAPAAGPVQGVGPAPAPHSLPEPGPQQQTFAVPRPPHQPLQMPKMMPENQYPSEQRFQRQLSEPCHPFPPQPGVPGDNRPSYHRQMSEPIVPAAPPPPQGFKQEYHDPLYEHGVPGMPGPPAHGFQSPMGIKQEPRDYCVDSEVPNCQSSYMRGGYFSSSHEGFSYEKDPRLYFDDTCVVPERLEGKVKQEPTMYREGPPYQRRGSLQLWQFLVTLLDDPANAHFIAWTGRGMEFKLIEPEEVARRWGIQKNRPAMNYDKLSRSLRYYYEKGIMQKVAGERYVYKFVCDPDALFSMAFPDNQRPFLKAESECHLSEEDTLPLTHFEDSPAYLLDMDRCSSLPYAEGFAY
# Procedure, shortened: as §1
# HSF1 = HSF1 (Homo sapiens, UniProt Q00613 1-529); settings: protein: recombinant; tags: N-terminal GST; chain copies: 3; dsDNA, one strand shown
# Sequence of HSF1 (Q00613 whole entry): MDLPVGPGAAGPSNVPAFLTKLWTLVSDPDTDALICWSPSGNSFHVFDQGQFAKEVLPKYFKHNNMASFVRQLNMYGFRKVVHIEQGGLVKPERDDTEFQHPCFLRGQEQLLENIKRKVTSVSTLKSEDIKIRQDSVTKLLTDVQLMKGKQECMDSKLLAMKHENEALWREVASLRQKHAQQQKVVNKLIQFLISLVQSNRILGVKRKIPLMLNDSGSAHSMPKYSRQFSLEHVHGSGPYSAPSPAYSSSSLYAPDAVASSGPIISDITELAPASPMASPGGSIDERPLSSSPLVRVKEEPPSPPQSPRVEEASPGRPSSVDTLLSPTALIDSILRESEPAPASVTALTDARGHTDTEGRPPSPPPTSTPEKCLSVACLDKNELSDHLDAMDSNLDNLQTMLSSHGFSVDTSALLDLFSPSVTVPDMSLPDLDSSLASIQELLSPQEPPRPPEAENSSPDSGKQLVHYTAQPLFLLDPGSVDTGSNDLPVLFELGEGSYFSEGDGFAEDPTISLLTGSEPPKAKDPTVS
# Procedure, shortened: as §1
# SPIC = biological target: T8, SPIC (Homo sapiens, UniProt Q8N5J4 1-248); settings: protein: recombinant; tags: N-terminal GST; dsDNA, one strand shown
# T8 sequence: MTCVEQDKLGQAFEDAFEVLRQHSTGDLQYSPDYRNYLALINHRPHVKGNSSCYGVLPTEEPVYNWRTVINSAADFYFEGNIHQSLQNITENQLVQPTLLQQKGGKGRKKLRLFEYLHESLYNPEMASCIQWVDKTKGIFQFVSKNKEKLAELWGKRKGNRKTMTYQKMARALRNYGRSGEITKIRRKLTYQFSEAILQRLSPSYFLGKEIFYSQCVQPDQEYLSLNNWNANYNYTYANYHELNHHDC
# Procedure, shortened: as §1
# ELF4 = ELF4 (Homo sapiens, UniProt Q99607 1-663); settings: protein: recombinant; tags: N-terminal GST; dsDNA, one strand shown
# Sequence of ELF4 (Q99607 whole entry): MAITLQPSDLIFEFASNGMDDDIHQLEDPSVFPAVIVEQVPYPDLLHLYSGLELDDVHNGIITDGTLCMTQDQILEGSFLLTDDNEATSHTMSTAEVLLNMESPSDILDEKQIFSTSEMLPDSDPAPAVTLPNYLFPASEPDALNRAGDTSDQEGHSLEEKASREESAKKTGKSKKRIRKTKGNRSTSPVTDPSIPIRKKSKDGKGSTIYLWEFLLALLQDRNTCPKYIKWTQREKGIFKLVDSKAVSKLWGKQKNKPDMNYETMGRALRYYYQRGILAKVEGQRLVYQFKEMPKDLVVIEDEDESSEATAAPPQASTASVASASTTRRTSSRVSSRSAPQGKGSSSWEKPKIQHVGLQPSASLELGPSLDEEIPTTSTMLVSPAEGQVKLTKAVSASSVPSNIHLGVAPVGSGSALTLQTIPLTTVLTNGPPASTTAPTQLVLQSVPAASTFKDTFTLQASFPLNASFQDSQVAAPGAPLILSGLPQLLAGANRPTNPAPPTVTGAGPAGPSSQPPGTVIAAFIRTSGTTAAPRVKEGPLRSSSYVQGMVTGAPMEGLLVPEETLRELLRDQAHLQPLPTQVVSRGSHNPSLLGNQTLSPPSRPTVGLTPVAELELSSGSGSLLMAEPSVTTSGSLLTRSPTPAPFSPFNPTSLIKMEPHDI
# Procedure, shortened: as §1
# ELK4 = biological target: T9, ELK4 (Homo sapiens, UniProt P28324-2 1-405); settings: protein: recombinant; tags: N-terminal GST; dsDNA, one strand shown
# T9 sequence: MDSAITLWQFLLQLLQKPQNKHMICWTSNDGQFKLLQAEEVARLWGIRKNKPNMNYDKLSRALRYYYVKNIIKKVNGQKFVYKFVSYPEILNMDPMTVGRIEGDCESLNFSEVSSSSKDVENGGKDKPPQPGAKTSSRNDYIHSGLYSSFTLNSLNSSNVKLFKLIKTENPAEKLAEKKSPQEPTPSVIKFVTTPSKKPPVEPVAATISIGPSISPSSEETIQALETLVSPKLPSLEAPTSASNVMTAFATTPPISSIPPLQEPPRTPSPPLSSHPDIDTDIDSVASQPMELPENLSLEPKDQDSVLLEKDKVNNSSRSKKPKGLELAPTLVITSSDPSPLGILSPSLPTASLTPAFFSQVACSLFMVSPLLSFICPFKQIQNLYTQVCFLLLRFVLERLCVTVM
# Procedure, shortened: as §1
# ETV2 = biological target: T10, ETV2 (Homo sapiens, UniProt O00321 1-342); settings: protein: recombinant; tags: N-terminal GST; dsDNA, one strand shown
# T10 sequence: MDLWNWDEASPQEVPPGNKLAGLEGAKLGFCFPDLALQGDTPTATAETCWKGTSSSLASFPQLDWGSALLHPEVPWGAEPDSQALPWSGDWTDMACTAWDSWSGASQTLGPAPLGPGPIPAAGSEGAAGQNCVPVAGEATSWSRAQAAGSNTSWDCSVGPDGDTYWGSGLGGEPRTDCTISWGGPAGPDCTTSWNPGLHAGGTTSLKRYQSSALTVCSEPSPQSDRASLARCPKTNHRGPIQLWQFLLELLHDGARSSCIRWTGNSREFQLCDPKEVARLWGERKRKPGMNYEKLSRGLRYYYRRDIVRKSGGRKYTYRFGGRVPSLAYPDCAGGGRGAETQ
# Procedure, shortened: as §1
# ELF3 = biological target: T11, ELF3 (Homo sapiens, UniProt P78545 1-371); settings: protein: recombinant; tags: N-terminal GST; dsDNA, one strand shown
# T11 sequence: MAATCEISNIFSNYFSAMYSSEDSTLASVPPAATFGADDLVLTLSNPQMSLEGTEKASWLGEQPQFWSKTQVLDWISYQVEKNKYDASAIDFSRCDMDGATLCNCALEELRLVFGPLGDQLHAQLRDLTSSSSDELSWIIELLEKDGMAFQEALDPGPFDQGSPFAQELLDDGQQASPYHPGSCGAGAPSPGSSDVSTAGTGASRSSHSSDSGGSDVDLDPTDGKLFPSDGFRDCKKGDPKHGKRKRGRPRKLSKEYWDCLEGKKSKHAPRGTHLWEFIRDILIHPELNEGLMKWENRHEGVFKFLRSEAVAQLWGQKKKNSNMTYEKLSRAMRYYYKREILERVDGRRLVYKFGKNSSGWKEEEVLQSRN
# Procedure, shortened: as §1
# CRX = CRX (Homo sapiens, UniProt O43186 1-299); settings: protein: recombinant; tags: N-terminal GST; dsDNA, one strand shown
# Sequence of CRX (O43186 whole entry): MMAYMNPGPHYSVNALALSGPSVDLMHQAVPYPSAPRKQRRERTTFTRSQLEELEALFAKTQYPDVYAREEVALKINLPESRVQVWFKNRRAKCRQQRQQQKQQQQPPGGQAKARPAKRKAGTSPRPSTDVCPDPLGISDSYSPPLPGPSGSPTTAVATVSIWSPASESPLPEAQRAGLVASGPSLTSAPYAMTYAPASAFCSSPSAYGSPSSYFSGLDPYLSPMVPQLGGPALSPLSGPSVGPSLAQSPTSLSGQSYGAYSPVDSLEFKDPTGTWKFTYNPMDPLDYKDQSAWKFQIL
# Procedure, shortened: as §1
# ETV1 = ETV1 (Homo sapiens, UniProt P50549 1-477); settings: protein: recombinant; tags: N-terminal GST; dsDNA, one strand shown
# Sequence of ETV1 (P50549 whole entry): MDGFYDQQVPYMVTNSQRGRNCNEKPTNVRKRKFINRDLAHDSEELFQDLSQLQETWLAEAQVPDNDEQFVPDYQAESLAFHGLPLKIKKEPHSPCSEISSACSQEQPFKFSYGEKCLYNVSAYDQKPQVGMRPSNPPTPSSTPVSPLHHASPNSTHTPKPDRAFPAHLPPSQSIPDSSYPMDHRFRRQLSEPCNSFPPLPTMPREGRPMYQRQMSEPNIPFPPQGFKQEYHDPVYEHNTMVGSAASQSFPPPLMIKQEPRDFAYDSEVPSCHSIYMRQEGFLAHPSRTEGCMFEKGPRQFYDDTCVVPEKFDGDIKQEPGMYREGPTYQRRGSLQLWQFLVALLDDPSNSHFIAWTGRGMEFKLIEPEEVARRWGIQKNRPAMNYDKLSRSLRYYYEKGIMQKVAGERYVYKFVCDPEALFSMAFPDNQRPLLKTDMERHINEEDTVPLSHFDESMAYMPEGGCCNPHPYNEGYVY
# Procedure, shortened: as §1
sequence,measurement,setting,value
CAATCC,binding signal,FLI1,"1.17 fold enrichment (6-mer frequency, TF over GST control)"
same,binding signal,ELK1,"1.19 fold enrichment (6-mer frequency, TF over GST control)"
same,binding signal,GABPA,"1.26 fold enrichment (6-mer frequency, TF over GST control)"
same,binding signal,ERG,"1.24 fold enrichment (6-mer frequency, TF over GST control)"
same,binding signal,ELF1,"1.22 fold enrichment (6-mer frequency, TF over GST control)"
same,binding signal,EHF,"1.07 fold enrichment (6-mer frequency, TF over GST control)"
same,binding signal,SPI1,"1.12 fold enrichment (6-mer frequency, TF over GST control)"
same,binding signal,SPIB,"1.2 fold enrichment (6-mer frequency, TF over GST control)"
same,binding signal,ELK3,"1.08 fold enrichment (6-mer frequency, TF over GST control)"
same,binding signal,FEV,"1.17 fold enrichment (6-mer frequency, TF over GST control)"
same,binding signal,ETV5,"1.12 fold enrichment (6-mer frequency, TF over GST control)"
same,binding signal,HSF1,"1.37 fold enrichment (6-mer frequency, TF over GST control)"
same,binding signal,SPIC,"1.11 fold enrichment (6-mer frequency, TF over GST control)"
same,binding signal,ELF4,"1.19 fold enrichment (6-mer frequency, TF over GST control)"
same,binding signal,ELK4,"1.19 fold enrichment (6-mer frequency, TF over GST control)"
same,binding signal,ETV2,"1.38 fold enrichment (6-mer frequency, TF over GST control)"
same,binding signal,ELF3,"1.3 fold enrichment (6-mer frequency, TF over GST control)"
same,binding signal,CRX,"1.6 fold enrichment (6-mer frequency, TF over GST control)"
same,binding signal,ETV1,"1.19 fold enrichment (6-mer frequency, TF over GST control)"
